In PubChem BioAssay (NCI):
Compounds without any hit were thinned out: in the full panel of roughly 83,000, 20% have a hit.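 How to read the values: 0–100, growth inhibition (40 = 60% inhibited); 0, no net growth; -100 to 0, cell death (-40 = 40% of starting cells died; -100 = all dead).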 Unmarked numbers belong to inactive results. The source made the active and inactive calls. The calls were made as follows: active = growth percent below 10; inactive = the rest.

Legend:
Assay in all cases: NCI-60 one-dose screen, 48 h (100 = growth as untreated, 0 = no growth, -100 = all killed)
Conditions in all cases: 10 µM unless noted
DU-145 prostate = system: DU-145 prostate
K-562 leukemia = system: K-562 leukemia
MALME-3M melanoma = system: MALME-3M melanoma
MDA-MB-231 breast = system: MDA-MB-231 breast
SF-268 CNS = system: SF-268 CNS
SF-295 CNS = system: SF-295 CNS
SF-539 CNS = system: SF-539 CNS
UACC-257 melanoma = system: UACC-257 melanoma
HCT-15 colon = system: HCT-15 colon
HT29 colon = system: HT29 colon
SNB-75 CNS = system: SNB-75 CNS
SNB-19 CNS = system: SNB-19 CNS
U251 CNS = system: U251 CNS
PC-3 prostate = system: PC-3 prostate
SK-MEL-5 melanoma = system: SK-MEL-5 melanoma
UACC-62 melanoma = system: UACC-62 melanoma
LOX IMVI melanoma = system: LOX IMVI melanoma
SK-MEL-28 melanoma = system: SK-MEL-28 melanoma

| SMILES | growth (DU-145 prostate) | growth (K-562 leukemia) | growth (MALME-3M melanoma) | growth (MDA-MB-231 breast) | growth (SF-268 CNS) | growth (SF-295 CNS) | growth (SF-539 CNS) | growth (UACC-257 melanoma) | growth (HCT-15 colon) | growth (HT29 colon) | growth (SNB-75 CNS) | growth (SNB-19 CNS) | growth (U251 CNS) | growth (PC-3 prostate) | growth (SK-MEL-5 melanoma) | growth (UACC-62 melanoma) | growth (LOX IMVI melanoma) | growth (SK-MEL-28 melanoma) |
| --- | --- | --- | --- | --- | --- | --- | --- | --- | --- | --- | --- | --- | --- | --- | --- | --- | --- | --- |
| CCCCCc1ccc(S(=O)(=O)Nc2cc(-c3csc(NC(=O)CN4CCN(C)CC4)n3)ccc2N2CCN(C)CC2)cc1 | 15.9% | 1.1% (active) | -91.4% (active) | -52.7% (active) | -33.5% (active) | -63.9% (active) | -86.2% (active) | -58.4% (active) | -68.4% (active) | -25.3% (active) | 94.7% | 5.25% (active) | -32.9% (active) | 29.6% | -89.9% (active) | -78.4% (active) | -82.9% (active) | -87.3% (active) |
| C#CCOc1ccc(/C=N\Nc2nc(-c3ccc(C)cc3)cs2)cc1OC | 85.3% | 69.6% | 116% | 88.6% | 102% | 92.4% | 96.4% | 93.3% | 86.1% | 88.2% | 114% | 95.2% | 89.3% | 69.6% | 71.6% | 74.7% | 93.7% | 89.9% |
| C=C(C=O)[C@@H]1CC[C@]2(COC(C)=O)CC[C@]3(C)C(CC[C@@H]4[C@@]5(C)CC[C@H](OC(C)=O)C(C)(C)[C@@H]5CC[C@]43C)[C@@H]12 (stereo partly specified) | -53% (active) | 2.89% (active) | -64.7% (active) | -32.2% (active) | 6.02% (active) | 0.392% (active) | -50.2% (active) | -17.2% (active) | -42.7% (active) | 4.87% (active) | 32.1% | 5.36% (active) | -50.7% (active) | 6.79% (active) | -96.9% (active) | -15.7% (active) |  | -42.8% (active) |
| N/C(=N\C(N)=N\c1nc2ccccc2s1)c1ccc(C(F)(F)F)cc1 | 80.1% | 76.6% | 101% | 84.5% | 74.3% | 69% | 98.7% | 115% | 28.8% | 105% | 97.2% | 90.3% | 41.9% | 8.57% (active) | 89% | 97.8% |  | 94.8% |
| C#Cc1ccc(C(=O)NCc2ccc(/C=C/C(=O)c3nccn3C)cc2)cc1 | 21% | 18.8% | 69.5% | 16.1% | 13.5% | 20.7% | -17% (active) | 67.7% | 2.77% (active) | 8.87% (active) | 67.3% | 16.9% | 17.3% | 30.7% | 38.8% | 21% | -74.8% (active) | 48.8% |
| CC(Nc1c(C#N)cnc2ccc(-c3cnc(N)nc3)cc12)c1ccccc1 (stereo unspecified) | 17.3% | 22.5% | 0.078% (active) | 19.1% | 13.4% | -17% (active) | 2.6% (active) | 34.1% | 9.92% (active) | 17.4% | 18.9% | 20.4% |  | 10.8% | -67.3% (active) | 3.27% (active) | 4.6% (active) | 17.9% |
| Cc1ccc2c(c1)Oc1nc(N)c(C#N)c(N)c1C2Sc1ccc(F)cc1 (stereo unspecified) | -98.9% (active) | -13.6% (active) | -91.9% (active) | -92.5% (active) | -81.6% (active) | -96.9% (active) | -99% (active) | -94.4% (active) | -77.9% (active) | -38.6% (active) | -14.1% (active) | -98.2% (active) | -95.9% (active) | -96.8% (active) | -95.4% (active) | -93.5% (active) |  | -98.9% (active) |
| COc1ccc(Oc2ccc(/C=N/NC(=O)CSc3nc4ccccc4c(=O)n3-c3ccc(Cl)cc3)cc2)cc1 | 49.2% | 58.4% | 63.9% | 46.7% | 57.9% | 67.7% | 32.2% | 94.7% | 56% | 16.1% | 41.6% | 61.5% | 36.5% | 63.7% | 78% | 61.9% | 14.7% | 89.3% |
| O=C(NCc1ncc[nH]1)c1ccc(-c2nc3ccc4[nH]ncc4c3c3c2CCCC3)cc1 | 21.6% | 14.7% | -14.7% (active) | 10% (active) | 3.81% (active) | 31.5% | -2.48% (active) | 27% | 48% | 22.3% | 30.1% | 13.9% | 13.2% | 2.66% (active) | 8.91% (active) | 4.94% (active) | 3.29% (active) | -1.75% (active) |
| O=C(NNc1nc2cc(F)ccc2n2c(CN3CCC(O)C3)ccc12)c1cnccn1 (stereo unspecified) | 24% | 11.8% | 12.1% | 34.2% | 22.6% | 4.11% (active) | 10.1% | 7.04% (active) | 25.7% | 23.8% | 51.9% | 22.3% | 19.9% | 25.2% | 4.28% (active) | 0.128% (active) | -0.788% (active) | 25.5% |
| CCCCCc1ccc(S(=O)(=O)Nc2cccc(-c3csc(NC(=O)CCCCCN4CCN(C)CC4)n3)c2)cc1 | 63.5% | -35.7% (active) | -67.4% (active) | 42.9% | 67.5% | 85.8% | 63% | 0.162% (active) | -7.05% (active) | 7.36% (active) | 85.9% | 72.3% | 26.2% | 50.3% | -66.8% (active) | 63.2% | -83.8% (active) | -18.9% (active) |
| O=C1CCC(N2C(=O)c3ccc(NS(=O)(=O)c4ccccc4OC(F)(F)F)cc3C2=O)C(=O)N1 (stereo unspecified) | 108% | 65.8% | 7.28% (active) | 6.46% (active) | 43.2% | 56.9% | 79.7% | 107% | 7.77% (active) | 78.4% | 58% | 39.6% | 75.8% | 46.4% | 45.9% | 93.3% | 105% | 66.8% |
| CC/C(=C/c1c(O)cccc1OC)c1ccc2c(OC)cccc2[o+]1 | 112% | 96.6% | 105% | 102% | 100% | 98.5% | 98.5% | 101% | 92.2% | 110% | 98.8% | 99.4% | 99.5% | 95.3% | 104% | 90.6% | 95% | 97.3% |
| C=CCN(C)S(=O)(=O)/N=C1\NC(=O)NC1=C(Cl)Cl | 72.8% | -3.52% (active) | -69.4% (active) | -25.5% (active) | 32.2% | 102% | -23.6% (active) | 57.4% | -77.2% (active) | 5.89% (active) | 100% | 58.4% | -10.2% (active) | 47% | 91.6% | 32.9% | -88.3% (active) | -83.6% (active) |
| CN1CCN(c2ccc(/C=N/Nc3nc4ccccc4c(=O)n3-c3ccccc3)cc2)CC1 | 109% | 103% | 102% | 105% | 90.7% | 101% | 101% | 114% | 99.2% | 100% | 95.5% | 105% | 102% | 93.2% | 92.4% | 101% |  | 103% |
| C#Cc1nc(/C=C/C(=O)c2nccn2C)cs1 | -45.6% (active) | -16.8% (active) | -75.6% (active) | -64.7% (active) | -54.2% (active) | -87.8% (active) | -82.7% (active) | -19% (active) | -72.9% (active) | -38.2% (active) | -3.26% (active) | -79.2% (active) | -74.3% (active) | -78.9% (active) | -84.2% (active) | -84.3% (active) | -81.4% (active) | -31.9% (active) |
| COC(=O)C1(C)CCC[C@]2(C)[C@H]3C[C@H]4C(C(C)C)=C[C@]3(CC[C@@H]12)[C@H]1[C@@H]4[C@@H](OC(=O)c2ccco2)CC[C@@H]1OC(=O)c1ccco1 (stereo partly specified) | 113% | 104% | 108% | 101% | 108% | 98.3% | 103% | 110% | 107% | 116% | 97.8% | 98.4% | 100% | 87.9% | 102% | 92.6% | 111% | 104% |
